Measured values taken from PubChem BioAssay AID1159580 (chemical genetic matrix, 2015).
Screen size: about 5,500 compounds; about 2,000 (36%) were called active. Roughly 18% stayed inconclusive and do not appear here. Cut-off read from the data, not from the text of the source: active = normalized growth mostly below about 0.91 (no sharp cut-off); inconclusive = no clear call, values can overlap the other calls; inactive = mostly above about 0.92. The list shows a part of the results.

Assay: chemical genetic growth profiling, strain panel (AID 1159580);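 note: tested at 20 µM; growth read once vehicle control cultures reached saturation at 30 °C; 1 = growth at the plate median or of vehicle wells; lower values mean less growth of the strain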
Details: S. cerevisiae deletion strains, growth OD

Measured: normalized growth

CO/N=C(\C(=O)NC1C(=O)N2C(C(=O)O)=C(COC(N)=O)CSC12)c1ccco1 (stereo unspecified)
active: locus YKL009W, strain mrt4, active compounds read low 0.311 | locus YKL068W, active compounds read low 0.575 | locus YKL085W, strain MDH1 (second series), active compounds read low 0.0978 | locus YKL085W, strain MDH1, active compounds read low 0.0978 | locus YKL190W, strain CNB1, active compounds read low 0.0476 | locus YKR001C, strain vps1, active compounds read low 0.0619 | locus YLR039C, strain RIC1, active compounds read low 0.0948 | locus YLR058C, strain SHM2, active compounds read low 0.0436 | locus YLR102C, strain apc9, active compounds read low 0.0609 | locus YLR262C, strain YPT6, active compounds read low 0.107 | locus YLR268W, strain sec22, active compounds read low 0.0592 | locus YLR330W, strain CHS5, active compounds read low 0.053 | locus YLR342W, strain FKS1 (second series), active compounds read low 0.0595 | locus YLR371W, strain rom2, active compounds read low 0.0612 | locus YLR418C, strain cdc73, active compounds read low 0.096 | locus YML016C, strain PPZ1, active compounds read low 0.0484 | locus YML032C, strain rad52, active compounds read low 0.0647 | locus YML124C, strain tub3, active compounds read low 0.0613 | locus YMR078C, strain ctf18, active compounds read low 0.0716 | locus YMR223W, strain ubp8, active compounds read low 0.0609 | locus YMR263W, strain SAP30, active compounds read low 0.0627 | locus YMR307W, strain GAS1, active compounds read low 0.13 | locus YNL067W, strain RPL9B, active compounds read low 0.0518 | locus YNL233W, strain BNI4, active compounds read low 0.061 | locus YNL250W, strain rad50, active compounds read low 0.297 | locus YNL271C, strain bni1, active compounds read low 0.224 | locus YNL298W, strain CLA4, active compounds read low 0.235 | locus YNL307C, strain MCK1, active compounds read low 0.0668 | locus YNL322C, strain KRE1, active compounds read low 0.0494 | locus YNR052C, strain pop2, active compounds read low 0.0644 | locus YOL012C, strain htz1 0.173 | locus YOL147C, strain pex11, active compounds read low 0.0578 | locus YOR061W, strain CKA2, active compounds read low 0.0318 | locus YOR069W, strain VPS5, active compounds read low 0.0536 | locus YOR136W, strain idh2, active compounds read low 0.067 | locus YOR144C, strain elg1, active compounds read low 0.0595 | locus YOR184W, strain ser1, active compounds read low 0.062 | locus YOR316C, strain cot1, active compounds read low 0.0579 | locus YPR119W, strain clb2, active compounds read low 0.0597 | locus YPR141C, strain kar3, active compounds read low 0.56 | locus YPR163C, strain tif3, active compounds read low 0.0674 | locus YPR167C, strain met16, active compounds read low 0.0656 | strain wtn01, active compounds read low 0.0569
inactive: locus YJR066W, strain TOR1, active compounds read low 0.972 | locus YKL160W, strain elf1, active compounds read low 0.961 | locus YKR026C, strain gcn3, active compounds read low 0.98 | locus YKR091W, strain srl3, active compounds read low 0.98 | locus YLL001W, strain dnm1, active compounds read low 0.944 | locus YLL026W, active compounds read low 0.991 | locus YLL041C, strain sdh2, active compounds read low 0.971 | locus YLR027C, strain aat2, active compounds read low 0.981 | locus YLR113W, strain HOG1, active compounds read low 1.07 | locus YLR221C, strain rsa3, active compounds read low 0.956 | locus YLR258W, strain gsy2, active compounds read low 0.975 | locus YLR262C, strain YPT6 (second series), active compounds read low 0.967 | locus YLR320W, strain mms22, active compounds read low 0.93 | locus YLR342W, strain FKS1, active compounds read low 0.972 | locus YLR357W, strain rsc2, active compounds read low 0.963 | locus YLR370C, strain arc18, active compounds read low 0.963 | locus YLR384C, strain iki3, active compounds read low 0.968 | locus YML120C, strain ndi1, active compounds read low 0.965 | locus YMR058W, strain fet3, active compounds read low 0.968 | locus YMR125W, strain sto1, active compounds read low 0.979 | locus YMR129W, active compounds read low 0.983 | locus YMR205C, strain PFK2, active compounds read low 0.949 | locus YMR231W, strain pep5, active compounds read low 0.968 | locus YNL071W, strain lat1, active compounds read low 0.974 | locus YNL183C, strain NPR1, active compounds read low 0.966 | locus YNL209W, strain ssb2, active compounds read low 0.985 | locus YNL248C, strain rpa49, active compounds read low 0.966 | locus YNL322C, strain KRE1 (second series), active compounds read low 0.969 | locus YNR049C, strain mso1, active compounds read low 0.978 | locus YOR001W, strain rrp6, active compounds read low 0.984 | locus YOR070C, strain gyp1, active compounds read low 0.988 | locus YOR080W, strain dia2, active compounds read low 0.986 | locus YOR083W, strain WHI5, active compounds read low 0.953 | locus YOR106W, strain vam3, active compounds read low 0.951 | locus YOR231W, strain MKK1, active compounds read low 1.06 | locus YOR265W, strain rbl2, active compounds read low 0.991 | locus YOR270C, strain vph1, active compounds read low 0.96 | locus YOR290C, strain snf2, active compounds read low 0.958 | locus YPL051W, strain arl3, active compounds read low 0.97 | locus YPL078C, strain atp4, active compounds read low 0.957 | locus YPL106C, strain sse1, active compounds read low 0.941 | locus YPL240C, strain hsp82, active compounds read low 0.982 | locus YPL256C, strain CLN2, active compounds read low 1.07
